Results on 37 compounds are retold here after the supplement of paper PMC7695840.

Structures can show the parent of a compound that is named as a salt.

Experiment [1] deals with Staphylococcus aureus MW2 delta-mecA (mecA-). The experiment is described as follows: normalized GFP fluorescence (growth of mecA- strain) (fraction of control range); higher = more growth of mecA- strain. The settings on record: compound concentration: 150 uM; cefoxitin: subinhibitory; fluorescent label: GFP. Summed up: (§1)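 Pre-induced S. aureus MW2 mecA+ (DsRed) and ΔmecA (GFP) cells were mixed 1:1 in LB with a daily-set subinhibitory cefoxitin dose. They were dispensed at 5 µL/well onto 150 μM compound (1.5% DMSO) in 1536-well plates, single replicate. Growth was 20 h at 37 °C, 90% humidity, unshaken, and DsRed (540/590) and GFP (485/520) were then read. Each channel was scaled per plate between the medians of the single-strain controls. Plates with high No Treatment ratios and rows with DsRed/GFP >10 were excluded.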

For experiment [2], the system named is Staphylococcus aureus MW2 (mecA+). The experiment is described as follows: normalized DsRed fluorescence (growth of mecA+ strain) (fraction of control range); higher = more growth of mecA+ strain. The following applies: compound concentration: 150 uM; cefoxitin: subinhibitory; fluorescent label: DsRed. Summed up:
as §1

`CCCNC(C)C(=O)Nc1ccccc1C` (centres undefined): the “normalized GFP fluorescence” value in experiment [1] was found to be 0.223. In experiment [2], the “normalized DsRed fluorescence” value came to 0.919.

Turning to `COc1cc2ncnc(Nc3ccc(F)c(Cl)c3)c2cc1NC(=O)/C=C/CN1CCCCC1`, the “normalized GFP fluorescence” value in experiment [1] worked out at 0.102. Further, in experiment [2], the “normalized DsRed fluorescence” value stood at 0.557.

For the compound `COc1cc(C)c(/C=C/C(C)=C/C=C/C(C)=C/C(=O)O)c(C)c1C` [Acitretin], the “normalized GFP fluorescence” value in experiment [1] was determined as 0.0102. Also, in experiment [2], the “normalized DsRed fluorescence” value was 0.289.

Consider `NC(=O)c1cccnc1` [Nicotinamide (Niacinamide)], for which the “normalized GFP fluorescence” value in experiment [1] was determined as 0.478. For the same compound, the “normalized DsRed fluorescence” value in experiment [2] came out at 0.458.

Consider `CCOC(=O)C1=C(COCCN)NC(C)=C(C(=O)OC)C1c1ccccc1Cl` (centres undefined), for which the “normalized GFP fluorescence” value in experiment [1] was -0.0144. Moreover, the “normalized DsRed fluorescence” value in experiment [2] was 1.06.

In the case of `O=C1c2c(O)ccc(O)c2C(=O)c2c(NCCNCCO)ccc(NCCNCCO)c21`, in experiment [1], the “normalized GFP fluorescence” value came out at 0.184. Also, the “normalized DsRed fluorescence” value in experiment [2] was found to be 1.12.

For the compound `C[C@@H]1[C@H](O)[C@@H](C)/C=C/C=C/C=C/C=C/C=C/C=C/C=C/[C@H](O[C@@H]2O[C@H](C)[C@@H](O)[C@H](N)[C@@H]2O)C[C@@H]2O[C@](O)(C[C@@H](O)C[C@@H](O)[C@H](O)CC[C@@H](O)C[C@@H](O)CC(=O)O[C@H]1C)C[C@H](O)[C@H]2C(=O)O`, the “normalized GFP fluorescence” value in experiment [1] was 0.269. In addition, in experiment [2], the “normalized DsRed fluorescence” value was determined as 0.735.

Take `Cc1ccc(S(=O)(=O)NC(=O)NN2CCCCCC2)cc1`: the “normalized GFP fluorescence” value in experiment [1] was 0.372. Further, the “normalized DsRed fluorescence” value in experiment [2] turned out to be 0.655.

With `CCS(=O)(=O)N1CC(CC#N)(n2cc(-c3ncnc4[nH]ccc34)cn2)C1`, the “normalized GFP fluorescence” value in experiment [1] was 0.236. The “normalized DsRed fluorescence” value in experiment [2] came to 1.85.

As for `COc1cc(OC)c(C(=O)CCCN2CCCC2)c(OC)c1` [Buflomedil HCl], the “normalized GFP fluorescence” value in experiment [1] was determined as 0.4. In experiment [2], the “normalized DsRed fluorescence” value stood at 0.499.

`CCOC(=O)[N-]c1c[n+](N2CCOCC2)no1`: the “normalized GFP fluorescence” value in experiment [1] came out at 0.369. For the same compound, in experiment [2], the “normalized DsRed fluorescence” value amounted to 0.863.

As for `NCC(=O)CCC(=O)O`, the “normalized GFP fluorescence” value in experiment [1] amounted to 0.315. In addition, the “normalized DsRed fluorescence” value in experiment [2] came out at 1.12.

As to `CC(C)[N+]1(C)[C@@H]2CC[C@H]1C[C@@H](OC(=O)C(CO)c1ccccc1)C2` (some centres undefined), in experiment [1], the “normalized GFP fluorescence” value amounted to 0.206. In addition, in experiment [2], the “normalized DsRed fluorescence” value came to 0.856.

As to `CCCC(CCC)C(=O)O` [Valproic acid sodium salt (Sodium valproate)], the “normalized GFP fluorescence” value in experiment [1] was 0.506. The “normalized DsRed fluorescence” value in experiment [2] was found to be 0.638.

With `CC(=O)OCC(=O)[C@@]12N=C(C)O[C@@H]1C[C@H]1[C@@H]3CCC4=CC(=O)C=C[C@]4(C)[C@H]3[C@@H](O)C[C@@]12C`, the “normalized GFP fluorescence” value in experiment [1] came out at 0.231. The “normalized DsRed fluorescence” value in experiment [2] stood at 0.567.

Turning to `CCN(CCO)CCCC(C)Nc1ccnc2cc(Cl)ccc12` (centres undefined), the “normalized GFP fluorescence” value in experiment [1] stood at 0.323. Also, the “normalized DsRed fluorescence” value in experiment [2] was found to be 1.33.

In the case of `NCCNCCNCCN`, the “normalized GFP fluorescence” value in experiment [1] was 0.763. Besides, in experiment [2], the “normalized DsRed fluorescence” value amounted to 0.66.

With `CCC[C@H](N[C@@H](C)C(=O)N1[C@H](C(=O)O)C[C@@H]2CCCC[C@@H]21)C(=O)OCC` [Perindopril Erbumine (Aceon)], the “normalized GFP fluorescence” value in experiment [1] came to 0.225. The “normalized DsRed fluorescence” value in experiment [2] was found to be 0.779.

Consider `Cc1ccc(=O)n(-c2ccccc2)c1` [Pirfenidone], for which, in experiment [1], the “normalized GFP fluorescence” value came out at 0.368. Besides, in experiment [2], the “normalized DsRed fluorescence” value was 0.778.

For `O=C1Cc2cc(CCN3CCN(c4nsc5ccccc45)CC3)c(Cl)cc2N1`, the “normalized GFP fluorescence” value in experiment [1] was 0.33. For the same compound, in experiment [2], the “normalized DsRed fluorescence” value was determined as 0.989.

Turning to `Clc1ccc(CCC(Cn2ccnc2)Sc2c(Cl)cccc2Cl)cc1` (centres undefined), the “normalized GFP fluorescence” value in experiment [1] was -0.00294. Also, the “normalized DsRed fluorescence” value in experiment [2] was found to be 0.01.

Take `COc1cc(NS(=O)(=O)c2ccc(N)cc2)nc(OC)n1`: the “normalized GFP fluorescence” value in experiment [1] stood at 0.338. The “normalized DsRed fluorescence” value in experiment [2] was 1.32.

Take `COc1cc(Nc2ncc(F)c(Nc3ccc4c(n3)N(COP(=O)(O)O)C(=O)C(C)(C)O4)n2)cc(OC)c1OC`: the “normalized GFP fluorescence” value in experiment [1] came out at 0.774. Further, the “normalized DsRed fluorescence” value in experiment [2] amounted to 0.602.

`CC(C)COCC(CN(Cc1ccccc1)c1ccccc1)N1CCCC1` (centres undefined): the “normalized GFP fluorescence” value in experiment [1] came to 0.00856. Further, the “normalized DsRed fluorescence” value in experiment [2] is 0.96.

For the compound `COc1ccc(CC2c3cc(OC)c(OC)cc3CC[N+]2(C)CCC(=O)OCCCCCOC(=O)CC[N+]2(C)CCc3cc(OC)c(OC)cc3C2Cc2ccc(OC)c(OC)c2)cc1OC` (centres undefined), the “normalized GFP fluorescence” value in experiment [1] amounted to 0.325. The “normalized DsRed fluorescence” value in experiment [2] is 0.862.

Take `CN(C)CCOC(C)(c1ccccc1)c1ccccn1` (centres undefined): the “normalized GFP fluorescence” value in experiment [1] is 0.411. Moreover, in experiment [2], the “normalized DsRed fluorescence” value came to 0.892.

For `C#C[C@]1(O)CC[C@H]2[C@@H]3CCC4=CC(=O)CC[C@@H]4[C@H]3CC[C@@]21CC`, the “normalized GFP fluorescence” value in experiment [1] came out at 0.305. Moreover, the “normalized DsRed fluorescence” value in experiment [2] stood at 1.05.

For the compound `C[N+](C)(C)CCOC(N)=O`, the “normalized GFP fluorescence” value in experiment [1] came to 0.245. Besides, the “normalized DsRed fluorescence” value in experiment [2] turned out to be 0.816.

On to `COc1cc(C(=O)NS(=O)(=O)c2ccccc2C)ccc1Cc1cn(C)c2ccc(NC(=O)OC3CCCC3)cc12` [Zafirlukast (Accolate)], for which the “normalized GFP fluorescence” value in experiment [1] is -0.00168. In experiment [2], the “normalized DsRed fluorescence” value amounted to 0.0292.

As to `NC(=O)c1ncn([C@@H]2O[C@H](CO)[C@@H](O)[C@H]2O)n1`, the “normalized GFP fluorescence” value in experiment [1] came out at 0.38. Besides, in experiment [2], the “normalized DsRed fluorescence” value is 0.58.

For the compound `c1cnc2cc3c(cc2n1)[C@@H]1CNC[C@H]3C1` [Varenicline tartrate], the “normalized GFP fluorescence” value in experiment [1] amounted to 0.504. In experiment [2], the “normalized DsRed fluorescence” value amounted to 0.508.

`O=C(O)C[C@H](O)C[C@H](O)/C=C/c1c(C2CC2)nc2ccccc2c1-c1ccc(F)cc1` [Pitavastatin calcium (Livalo)]: the “normalized GFP fluorescence” value in experiment [1] is -0.0148. The “normalized DsRed fluorescence” value in experiment [2] was determined as 0.559.

Take `CC(C)(C)NCC(O)c1cc(O)cc(O)c1` (centres undefined): in experiment [1], the “normalized GFP fluorescence” value is 0.587. In addition, the “normalized DsRed fluorescence” value in experiment [2] was 0.611.

Regarding `CC(=O)Oc1ccccc1C(=O)O` [Aspirin (Acetylsalicylic acid)], the “normalized GFP fluorescence” value in experiment [1] came out at 0.393. Further, the “normalized DsRed fluorescence” value in experiment [2] was 0.803.

`NC(=O)N1c2ccccc2CC(=O)c2ccccc21`: the “normalized GFP fluorescence” value in experiment [1] amounted to 0.596. The “normalized DsRed fluorescence” value in experiment [2] worked out at 0.408.

For `COc1cc2nc(N3CCN(C(=O)C4COc5ccccc5O4)CC3)nc(N)c2cc1OC` (centres undefined) [Doxazosin mesylate], the “normalized GFP fluorescence” value in experiment [1] is 0.0162. In experiment [2], the “normalized DsRed fluorescence” value stood at 1.12.

For the compound `COc1cc2c(cc1OC)C(=O)C(CC1CCN(Cc3ccccc3)CC1)C2` (centres undefined), the “normalized GFP fluorescence” value in experiment [1] turned out to be 0.341. Further, the “normalized DsRed fluorescence” value in experiment [2] is 0.564.
